PubChem BioAssay (Tox21)
Inconclusive results are not listed. Entries that show only a call come without a potency. Activity calls are given as the source filed them. Unless noted, the call rests on the fitted dose curve.

Assays:
[1] = Nuclear factor erythroid 2-related factor 2/antioxidant responsive element (Nrf2/ARE) small molecule agonists: luciferase reporter gene qHTS assay in human keratinocytes (AID 1919969); further: nearly all actives have a fitted effect of over 35% in size; further: potency means the concentration at half of the fitted maximal effect
[2] = target: Gonadotropin-releasing hormone receptor (Homo sapiens) (UniProt P30968); test: Human gonadotropin-releasing hormone receptor (GnRHR) small molecule agonists, calcium flux assay in GnRHR-HEK293 cells (AID 1920063); further: nearly all actives have a fitted effect of over 35% in size
Outline: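 Fluorescence kinetics (480 nm excitation, 540 nm emission; 3 min, 1 s steps) report calcium mobilisation in human GnRHR-HEK293 cells in agonist mode. Dye incubation: 1 h, 37 C.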

[3] = target: KiSS-1 receptor (Homo sapiens) (UniProt Q969F8); test: Human kisspeptin (KISS1R) small molecule agonists, calcium flux assay in KISS1R-HEK293 cells (AID 1920064; active means well fitted activation curve with a large enough effect in the repeat runs)
Outline: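 Measures KISS1R agonism through calcium-sensitive dye fluorescence in stably transfected HEK293 cells, read for 3 min after pin-tool compound delivery; 15-point titrations in triplicate.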

[4] = G protein-coupled receptor (GPCR) small molecule agonists, calcium flux assay: HEK293 wild type cell line counter screen (AID 1920065)
Outline: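 Readout: fluorescence at 480 nm excitation/540 nm emission, sampled at 1 s intervals for 3 min. Cells had been cultured 18 h, then dye-loaded 1 h at 37 C before compound or ATP addition.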

[5] = p53 small molecule agonists, cell-based qHTS assay with human liver microsomes (AID 1963577);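 further: p53 response element beta-lactamase reporter cells with liver microsomes plus NADPH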
Outline: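 Steps: plate p53RE-bla cells, incubate 5 h at 37 C; add compound in DMSO; add microsomes (0.5 mg/mL final) and NADPH (0.5 mg/mL final); incubate 16 h at 37 C; add LiveBLAzer, 2 h RT; read fluorescence.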

[6] = p53 small molecule agonists, cell-based qHTS assay with rat liver microsomes (AID 1963578)
Outline: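 Metabolic activation is supplied by rat liver microsomes with NADPH (each 0.5 mg/mL final). p53RE-bla cells incubate with compound 16 h at 37 C; reporter activity is measured by LiveBLAzer fluorescence.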

[7] = p53 small molecule agonists, cell-based qHTS assay with human liver microsomes: qHTS cell viability counter screen (AID 1963579); further: nearly all actives have a fitted effect of over 45% in size
Outline: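 After the 460/530 nm beta-lactamase read, CellTiter-Glo was added to the same wells and luminescence measured after 30 min at room temperature, giving viability of p53RE-bla cells treated 16 h with compounds plus microsomes and NADPH.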

[8] = p53 small molecule agonists, cell-based qHTS assay with rat liver microsomes: qHTS cell viability counter screen (AID 1963580); further: nearly all actives have a fitted effect of over 45% in size
Outline: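 In HCT-116 cells carrying a p53 response element-bla reporter, compounds were metabolically activated in situ by rat liver microsomes with NADPH over 16 h. Cell ATP content then served as the cytotoxicity measure.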

[9] = p53 small molecule agonists, cell-based qHTS assay: qHTS cell viability counter screen (AID 1963581); further: nearly all actives have a fitted effect of over 45% in size
Outline: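 In the same plates used for the p53 bla reporter, HCT-116 cells given compounds for 16 h at 37 C received CellTiter-Glo; luminescence was recorded 30 min later at room temperature.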

[10] = p53 small molecule agonists, cell-based qHTS assay (AID 1963582; active means well fitted activation curve with a large enough effect in the signal ratio in the repeat runs, not every such curve was filed as active; the % refers to the signal ratio)
Outline: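 Compounds are pin-transferred in DMSO onto p53RE-bla cells and incubated 16 h at 37 C. The B/G FRET beta-lactamase substrate is then applied for 2 h at RT and fluorescence recorded.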

[11] = target: 5-hydroxytryptamine receptor 2A (Homo sapiens) (UniProt P28223); test: 5-hydroxytryptamine receptor 2A (HTR2A) small molecule antagonists, cell-based qHTS assay (AID 1963586); further: nearly all actives have a fitted effect of over 45% in size
Outline: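 Antagonist-mode intracellular calcium assay: DOI (4 nM) added after 5 min compound pre-incubation at room temperature to dye-loaded HTR2A-CHO cells. Fluorescence followed for 3 min, sampled every second.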

[12] = target: 5-hydroxytryptamine receptor 2A (Homo sapiens) (UniProt P28223); test: 5-hydroxytryptamine receptor 2A (HTR2A) small molecule agonists, cell-based qHTS assay (AID 1963587); further: nearly all actives have a fitted effect of over 30% in size
Outline: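 HTR2A-CHO cells, plated 18 h at 37 C/5% CO2, dye-loaded 1 h at 37 C; compounds in DMSO added by pin tool (agonist mode). Intracellular calcium flux read as kinetic fluorescence on FDSS over 2 min at 1 s intervals.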

[13] = target: Muscarinic acetylcholine receptor M1 (Homo sapiens) (UniProt P11229); test: Cholinergic receptor muscarinic 1 (CHRM1) small molecule antagonists, cell-based qHTS assay (AID 1963588); further: nearly all actives have a fitted effect of over 40% in size
Outline: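 CHRM1-CHO calcium-flux assay, antagonist mode. Cells were seeded 18 h, dye-loaded 1 h at 37 C and given compound for 5 min at RT, then acetylcholine was added at 50nM. FDSS fluorescence was read 3 min; 15 concentrations, three runs.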

[14] = target: Muscarinic acetylcholine receptor M1 (Homo sapiens) (UniProt P11229); test: Cholinergic receptor muscarinic 1 (CHRM1) small molecule agonists, cell-based qHTS assay (AID 1963589); further: nearly all actives have a fitted effect of over 35% in size
Outline: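 Each compound was tested at 15 concentrations across three independent runs on dye-loaded CHO cells stably expressing human CHRM1, reading intracellular calcium fluorescence kinetically at 1 sec intervals.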

[15] = cAMP Responsive Elements (CRE) small molecule agonists, cell-based qHTS assay (AID 1963590)
Outline: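 Cell line: CRE-bla HEK 293T; medium DMEM/10% dialyzed FBS/0.1 mM NEAA/1 mM pyruvate/25 mM HEPES; 3 h compound exposure; beta-lactamase FRET readout after 2 h substrate loading at RT.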

[16] = cAMP Responsive Elements (CRE) small molecule antagonists, cell-based qHTS assay (AID 1963591; active means well fitted inhibition curve with a large enough effect in the signal ratio in the repeat runs, not every such curve was filed as active; the % refers to the signal ratio)
Outline: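 Inhibition of NKH477-driven (0.25 uM final) CRE-beta-lactamase signal in HEK293T cells, 3 h compound exposure at 37 °C, detected by FRET substrate fluorescence.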

[17] = target: Beta-2 adrenergic receptor (Homo sapiens) (UniProt P07550); test: Adrenergic beta2 receptor (ADRB2) small molecule antagonists, cell-based qHTS assay (AID 1963592); further: series mostly up to about 92 µM; nearly all actives have a fitted effect of over 50% in size
Outline: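 Cells (CHO, stable ADRB2 overexpression) incubated 18-20hr at 37C; compounds added from DMSO; agonist mix (1nM isoproterenol, 100uM IBMX, 25uM Ro-20-1724) added; 0.5hr RT; d2-cAMP and anti-cAMP-cryptate added; 1hr RT; 665/615 nm read.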

[18] = target: D(2) dopamine receptor (Homo sapiens) (UniProt P14416); test: Dopamine D2 receptor (DRD2) small molecule agonists, cell-based qHTS assay (AID 1963594); further: nearly all actives have a fitted effect of over 35% in size
Outline: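 HEK293 cells stably expressing DRD2 were cultured 24 h at 37 C, then given Ro20-1724 (0.1 mM final) and compounds for 10 min at room temperature. NKH477 (200nM) was then added for 30 min. cAMP was read by HTRF.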

[19] = target: D(2) dopamine receptor (Homo sapiens) (UniProt P14416); test: Dopamine D2 receptor (DRD2) small molecule antagonists, cell-based qHTS assay (AID 1963595; active means well fitted inhibition curve with a large enough effect in the signal ratio in the repeat runs, with a control signal flat; the % refers to the signal ratio)
Outline: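 Antagonist mode in DRD2-HEK293 cells: after compound addition with 0.1 mM Ro20-1724, cells received quinpirole (12 nM) and NKH477 (200 nM) for 30 min at room temperature; HTRF cAMP read after 1 h detection.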

Chain of Muscarinic acetylcholine receptor M1 (Homo sapiens) (P11229 whole entry, looked up): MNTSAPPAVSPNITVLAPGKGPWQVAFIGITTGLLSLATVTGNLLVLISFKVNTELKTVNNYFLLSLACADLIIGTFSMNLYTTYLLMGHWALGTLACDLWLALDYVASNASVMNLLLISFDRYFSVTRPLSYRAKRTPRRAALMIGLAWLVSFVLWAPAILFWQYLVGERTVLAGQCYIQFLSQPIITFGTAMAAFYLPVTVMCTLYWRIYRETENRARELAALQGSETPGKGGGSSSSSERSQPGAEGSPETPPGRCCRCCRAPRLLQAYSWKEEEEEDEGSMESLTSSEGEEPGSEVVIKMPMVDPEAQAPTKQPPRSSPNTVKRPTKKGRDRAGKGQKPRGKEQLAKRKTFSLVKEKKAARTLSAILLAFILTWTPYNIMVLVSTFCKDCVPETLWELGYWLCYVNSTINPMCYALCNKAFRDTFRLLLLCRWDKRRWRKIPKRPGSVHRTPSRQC
Chain of D(2) dopamine receptor (Homo sapiens) (P14416 whole entry, looked up): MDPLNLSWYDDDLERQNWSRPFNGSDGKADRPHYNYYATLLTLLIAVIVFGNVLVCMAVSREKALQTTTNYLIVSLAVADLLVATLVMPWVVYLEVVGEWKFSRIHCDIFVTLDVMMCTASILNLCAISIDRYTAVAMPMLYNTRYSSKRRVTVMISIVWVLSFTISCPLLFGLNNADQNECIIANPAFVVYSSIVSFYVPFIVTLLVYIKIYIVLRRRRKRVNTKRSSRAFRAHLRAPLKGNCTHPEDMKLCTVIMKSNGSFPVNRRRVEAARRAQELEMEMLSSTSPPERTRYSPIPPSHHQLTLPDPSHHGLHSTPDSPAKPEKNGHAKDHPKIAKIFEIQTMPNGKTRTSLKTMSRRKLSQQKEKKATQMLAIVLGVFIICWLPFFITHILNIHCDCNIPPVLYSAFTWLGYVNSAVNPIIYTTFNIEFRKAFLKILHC
Chain of Gonadotropin-releasing hormone receptor (Homo sapiens) (P30968 whole entry, looked up): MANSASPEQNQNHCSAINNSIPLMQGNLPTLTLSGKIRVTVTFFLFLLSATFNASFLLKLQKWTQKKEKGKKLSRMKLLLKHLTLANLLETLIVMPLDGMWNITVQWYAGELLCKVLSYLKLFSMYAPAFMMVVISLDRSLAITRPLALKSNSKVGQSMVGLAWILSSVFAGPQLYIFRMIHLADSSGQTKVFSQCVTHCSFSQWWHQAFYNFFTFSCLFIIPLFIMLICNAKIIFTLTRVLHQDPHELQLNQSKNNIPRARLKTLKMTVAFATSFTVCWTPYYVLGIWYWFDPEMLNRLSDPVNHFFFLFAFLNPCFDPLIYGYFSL
Chain of KiSS-1 receptor (Homo sapiens) (Q969F8 whole entry, looked up): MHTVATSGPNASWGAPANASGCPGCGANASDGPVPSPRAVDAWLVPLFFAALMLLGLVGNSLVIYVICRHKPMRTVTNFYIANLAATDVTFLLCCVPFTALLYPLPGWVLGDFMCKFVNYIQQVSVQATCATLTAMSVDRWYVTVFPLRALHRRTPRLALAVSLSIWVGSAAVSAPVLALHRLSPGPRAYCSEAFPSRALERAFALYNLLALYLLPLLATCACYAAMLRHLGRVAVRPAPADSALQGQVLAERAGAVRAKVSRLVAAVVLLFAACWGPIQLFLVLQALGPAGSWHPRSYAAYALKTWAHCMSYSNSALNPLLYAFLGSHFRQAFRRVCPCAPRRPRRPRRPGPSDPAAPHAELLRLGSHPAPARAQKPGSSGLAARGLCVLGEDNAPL
Chain of Beta-2 adrenergic receptor (Homo sapiens) (P07550 whole entry, looked up): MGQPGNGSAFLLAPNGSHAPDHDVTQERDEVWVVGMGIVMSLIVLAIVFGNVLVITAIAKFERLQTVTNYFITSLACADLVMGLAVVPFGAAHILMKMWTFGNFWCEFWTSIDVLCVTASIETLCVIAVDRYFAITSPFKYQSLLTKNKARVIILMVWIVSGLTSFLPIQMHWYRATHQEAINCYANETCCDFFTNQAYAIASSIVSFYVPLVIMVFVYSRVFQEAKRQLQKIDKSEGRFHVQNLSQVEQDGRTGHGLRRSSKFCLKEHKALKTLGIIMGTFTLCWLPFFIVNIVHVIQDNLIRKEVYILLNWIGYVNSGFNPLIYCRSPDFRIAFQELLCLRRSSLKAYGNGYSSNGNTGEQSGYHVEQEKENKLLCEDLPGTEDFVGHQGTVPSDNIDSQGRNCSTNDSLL
Chain of 5-hydroxytryptamine receptor 2A (Homo sapiens) (P28223 whole entry, looked up): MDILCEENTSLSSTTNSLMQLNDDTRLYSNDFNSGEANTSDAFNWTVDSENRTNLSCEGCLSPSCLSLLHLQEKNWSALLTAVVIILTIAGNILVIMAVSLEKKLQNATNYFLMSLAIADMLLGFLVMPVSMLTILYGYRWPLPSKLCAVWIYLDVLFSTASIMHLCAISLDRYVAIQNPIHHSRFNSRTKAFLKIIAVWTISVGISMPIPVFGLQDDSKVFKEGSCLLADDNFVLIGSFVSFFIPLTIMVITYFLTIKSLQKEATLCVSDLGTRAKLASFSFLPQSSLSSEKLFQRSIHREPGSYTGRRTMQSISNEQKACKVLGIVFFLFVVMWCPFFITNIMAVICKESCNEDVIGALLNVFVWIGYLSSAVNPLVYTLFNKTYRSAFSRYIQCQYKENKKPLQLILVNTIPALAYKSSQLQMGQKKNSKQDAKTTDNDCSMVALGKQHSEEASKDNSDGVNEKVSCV

Structure (SMILES): N#CC(C#N)=C(C#N)C#N
- Potency [1]: inactive
- Potency [2]: inactive
- Potency [3]: inactive
- Potency [4]: inactive
- Potency [5]: inactive
- Potency [6]: inactive
- Potency [7]: inactive
- Potency [8]: inactive
- Potency [9]: inactive
- Potency [10]: inactive
- Potency [11]: inactive
- Potency [12]: inactive
- Potency [13]: inactive
- Potency [14]: inactive
- Potency [15]: inactive
- Potency [16]: inactive
- Potency [17]: inactive
- Potency [18]: inactive

Structure (SMILES): CCOC(=O)COc1cc(-c2nn(C)c(OC(F)F)c2Cl)c(F)cc1Cl
- Potency [1]: inactive
- Potency [2]: inactive
- Potency [3]: inactive
- Potency [4]: inactive
- Potency [5]: inactive
- Potency [6]: inactive
- Potency [7]: inactive
- Potency [8]: inactive
- Potency [9]: inactive
- Potency [11]: inactive
- Potency [12]: inactive
- Potency [14]: inactive
- Potency [17]: inactive
- Potency [19]: inactive

Structure (SMILES): CC(Cc1ccccc1)NCCn1cnc2c1c(=O)n(C)c(=O)n2C (stereo not drawn)
- Potency [1]: inactive
- Potency [2]: inactive
- Potency [3]: inactive
- Potency [4]: inactive
- Potency [5]: inactive
- Potency [6]: inactive
- Potency [7]: inactive
- Potency [8]: inactive
- Potency [9]: inactive
- Potency [11]: inactive
- Potency [12]: inactive
- Potency [16]: inactive
- Potency [17]: inactive
- Potency [18]: inactive
- Potency [19]: inactive

Structure (SMILES): N#Cc1ccc(N(CC(N)=O)CC(F)(F)F)cc1C(F)(F)F
- Potency [1]: inactive
- Potency [2]: inactive
- Potency [3]: inactive
- Potency [4]: inactive
- Potency [5]: inactive
- Potency [6]: inactive
- Potency [7]: inactive
- Potency [8]: inactive
- Potency [9]: inactive
- Potency [10]: inactive
- Potency [11]: inactive
- Potency [12]: inactive
- Potency [13]: inactive
- Potency [14]: inactive
- Potency [15]: inactive
- Potency [16]: inactive
- Potency [17]: inactive
- Potency [19]: inactive

Structure (SMILES): ClC1=C(Cl)[C@]2(Cl)[C@H]3[C@H]([C@@H]4C=C[C@H]3C4)[C@@]1(Cl)C2(Cl)Cl
- Potency [1]: inactive
- Potency [2]: inactive
- Potency [3]: inactive
- Potency [4]: inactive
- Potency [5]: inactive
- Potency [6]: inactive
- Potency [8]: inactive
- Potency [9]: inactive
- Potency [10]: inactive
- Potency [11]: inactive
- Potency [12]: inactive
- Potency [13]: inactive
- Potency [14]: inactive
- Potency [15]: inactive
- Potency [16]: inactive
- Potency [17]: inactive
- Potency [18]: inactive
- Potency [19]: inactive

Structure (SMILES): O=C(c1ccccc1)C(Cl)Cl
- Potency [1]: 27.3 µM (active)
- Potency [2]: inactive
- Potency [3]: inactive
- Potency [4]: inactive
- Potency [5]: inactive
- Potency [6]: inactive
- Potency [7]: inactive
- Potency [9]: inactive
- Potency [11]: inactive
- Potency [12]: inactive
- Potency [13]: inactive
- Potency [14]: inactive
- Potency [15]: inactive
- Potency [17]: inactive
- Potency [19]: inactive

Structure (SMILES): Nc1ccc([N+](=O)[O-])cc1Cl
- Potency [1]: inactive
- Potency [2]: inactive
- Potency [3]: inactive
- Potency [4]: inactive
- Potency [5]: inactive
- Potency [6]: inactive
- Potency [7]: inactive
- Potency [8]: inactive
- Potency [9]: inactive
- Potency [10]: inactive
- Potency [11]: inactive
- Potency [12]: inactive
- Potency [13]: inactive
- Potency [14]: inactive
- Potency [15]: inactive
- Potency [16]: inactive
- Potency [18]: inactive

Structure (SMILES): ClC1=C(Cl)[C@]2(Cl)[C@@H]3[C@@H](Cl)[C@H]4O[C@H]4[C@@H]3C1(Cl)C2(Cl)Cl
- Potency [1]: inactive
- Potency [2]: inactive
- Potency [3]: inactive
- Potency [4]: inactive
- Potency [5]: inactive
- Potency [6]: inactive
- Potency [7]: inactive
- Potency [8]: inactive
- Potency [9]: inactive
- Potency [11]: inactive
- Potency [12]: inactive
- Potency [13]: inactive
- Potency [14]: inactive

Structure (SMILES): S=C=NCCc1ccccc1
- Potency [1]: 43.4 µM (active)
- Potency [2]: inactive
- Potency [3]: inactive
- Potency [4]: inactive
- Potency [5]: inactive
- Potency [6]: inactive
- Potency [7]: inactive
- Potency [8]: inactive
- Potency [9]: inactive
- Potency [10]: inactive
- Potency [11]: inactive
- Potency [12]: inactive
- Potency [13]: inactive
- Potency [14]: inactive
- Potency [16]: inactive
- Potency [17]: inactive
- Potency [18]: inactive
- Potency [19]: inactive

Structure (SMILES): O=[N+]([O-])c1ccc(O)c([N+](=O)[O-])c1
- Potency [1]: inactive
- Potency [2]: inactive
- Potency [3]: inactive
- Potency [4]: inactive
- Potency [5]: inactive
- Potency [6]: inactive
- Potency [7]: inactive
- Potency [8]: inactive
- Potency [9]: inactive
- Potency [10]: inactive
- Potency [11]: inactive
- Potency [12]: inactive
- Potency [13]: inactive
- Potency [14]: inactive
- Potency [17]: inactive
- Potency [18]: inactive
- Potency [19]: inactive

Structure (SMILES): C[C@@H]1O[C@@H](O[C@@H]2C=C3CC[C@@H]4[C@H](CC[C@]5(C)[C@@H](c6ccc(=O)oc6)CC[C@]45O)[C@@]3(C)CC2)[C@H](O)[C@H](O)[C@H]1O
- Potency [1]: 0.0106 µM (active)
- Potency [2]: inactive
- Potency [3]: inactive
- Potency [4]: inactive
- Potency [5]: inactive
- Potency [6]: inactive
- Potency [7]: inactive
- Potency [17]: inactive
- Potency [18]: inactive
- Potency [19]: inactive
